Active and inactive are the calls of the source.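 The calls were made as follows: active = inhibition above about 23% in any of six single-dose repeats (limit read from the data); inactive = the rest.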
Biological target: Intestinal-type alkaline phosphatase (Homo sapiens) (UniProt P09923)
Experiment: suppression of intestinal alkaline phosphatase activity – biochemical, luminescence, single concentration, uHTS hits, confirmation (AID 434927);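 also: plate controls were DMSO wells with enzyme for no effect and wells lacking enzyme for full effect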
Conditions: purified human IAP, CDP-Star luminescence, 30 min; at 8.3 µM; active compounds read high

Intestinal-type alkaline phosphatase (Homo sapiens), sequence (P09923 whole entry, looked up): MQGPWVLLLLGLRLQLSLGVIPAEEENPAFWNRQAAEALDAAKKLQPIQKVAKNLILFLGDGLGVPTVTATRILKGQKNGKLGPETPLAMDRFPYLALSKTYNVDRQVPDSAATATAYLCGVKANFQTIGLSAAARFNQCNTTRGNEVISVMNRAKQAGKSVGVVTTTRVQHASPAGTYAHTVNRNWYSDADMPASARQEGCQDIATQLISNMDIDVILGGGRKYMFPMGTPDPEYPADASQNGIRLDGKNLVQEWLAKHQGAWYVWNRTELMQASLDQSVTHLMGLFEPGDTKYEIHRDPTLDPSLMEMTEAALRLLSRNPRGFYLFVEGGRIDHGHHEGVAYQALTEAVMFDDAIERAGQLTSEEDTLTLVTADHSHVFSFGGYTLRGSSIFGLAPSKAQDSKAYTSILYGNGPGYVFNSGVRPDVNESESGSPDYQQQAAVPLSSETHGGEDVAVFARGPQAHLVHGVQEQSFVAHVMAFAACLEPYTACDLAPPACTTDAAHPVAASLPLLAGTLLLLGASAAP

SMILES: COC(=O)Cn1cc(/C=C2\C(=O)NC(=O)N(c3ccccc3)C2=O)c2ccccc21
- inhibition: 33.9% (active)

Reference: PubChem BioAssay AID434927 (Sanford-Burnham Center for Chemical Genomics, 2010)
